Results: PubChem BioAssay
Values joined by “and” are separate entries in the source; they are usually repeats but may differ in a detail not shown here. Identical values can stand only once. Active and inactive are the calls of the source.

Tests used:
[1] = test system: PRMT1 (protein arginine N-methyltransferase 1); experiment: PRMT1 binders on small-molecule microarrays, primary screen, biochemical, small-molecule microarray, 635 nm fluorescence (AID 1088); conditions: small-molecule microarray binding, higher = more signal;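 note: binding of Prmt1 protein to compounds spotted on small-molecule microarray slides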
[2] = yeast growth modulation, basal conditions, primary screen, YJM789 clinical isolate, OD600, 24 h (AID 1089);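 note: growth of clinical yeast isolate S. cerevisiae YJM 789 seeded 1000 cells per well; test concentration not given here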; conditions: S. cerevisiae YJM789 growth, higher = more signal, called active from +8 up or from −8 down
[3] = fission yeast growth modulation, primary screen, strain 972, OD600, 24 h, no modulator (AID 1090);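 note: basal condition with compound alone and no growth modifier present; test concentration not given here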; conditions: S. pombe 972 growth, higher = more signal, called active from +8 up or from −8 down
[4] = S. cerevisiae growth modulation with rapamycin, primary screen, strain BY4716, OD600, 96 h (AID 1091); conditions: higher = more signal, called active from +8 up or from −8 down; note: test concentration not given here
[5] = target: Torsin-1A-interacting protein 2 (Homo sapiens) (UniProt Q8NFQ8); experiment: LULL1 binders on small-molecule microarray, primary screen, cell lysate, human LULL1 lysate, 635/667 nm fluorescence (AID 1092); conditions: hLULL1 lysate binding, 635 nm fluorescence, higher = more signal;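 note: probe is lysate of COS7 cells overexpressing human LULL1; score merges per-feature 667 nm fluorescence with signal-to-noise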
[6] = E. coli growth modulation, two-sided OD650, primary screen, E. coli filamentation project, strain DRC41, 24 h (AID 1093); conditions: OD650, 24 h, higher = more signal, called active from +8 up or from −8 down;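 note: MC1000 strain lacking acrAB efflux and sulA so SOS filamentation is blocked; test concentration not given here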
[7] = small-molecule microarray binders of probe aLefty2, primary screen, biochemical, biotinylated probe, 635/667 nm fluorescence (AID 1094); conditions: higher = more signal;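 note: score merges spot fluorescence near 667 nm with spot signal-to-noise ratio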
[8] = test system: Noggin (protein binding on small-molecule microarray); experiment: Noggin binders on small-molecule microarray, primary screen, biochemical, 635/667 nm fluorescence (AID 1095); conditions: 635 nm fluorescence, higher = more signal;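 note: score merges 667 nm feature fluorescence with signal to noise over triplicate slides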
[9] = target: Neurogenic locus notch homolog protein 3 (Homo sapiens) (UniProt Q9UM47); experiment: NOTCH3 binders on small-molecule microarray, primary screen, biochemical, 635/667 nm fluorescence (AID 1096); conditions: NOTCH3 binding, 635 nm fluorescence, higher = more signal
[10] = small-molecule microarray binders of probe aEGFR, primary screen, biochemical, biotinylated probe, 635/667 nm fluorescence (AID 1097); conditions: higher = more signal;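 note: probe is a biotinylated anti-EGFR antibody binding compounds printed on slides; score combines fluorescence near 667 nm and signal to noise of each spot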

Sequence of Torsin-1A-interacting protein 2 (Homo sapiens) (Q8NFQ8 whole entry, looked up): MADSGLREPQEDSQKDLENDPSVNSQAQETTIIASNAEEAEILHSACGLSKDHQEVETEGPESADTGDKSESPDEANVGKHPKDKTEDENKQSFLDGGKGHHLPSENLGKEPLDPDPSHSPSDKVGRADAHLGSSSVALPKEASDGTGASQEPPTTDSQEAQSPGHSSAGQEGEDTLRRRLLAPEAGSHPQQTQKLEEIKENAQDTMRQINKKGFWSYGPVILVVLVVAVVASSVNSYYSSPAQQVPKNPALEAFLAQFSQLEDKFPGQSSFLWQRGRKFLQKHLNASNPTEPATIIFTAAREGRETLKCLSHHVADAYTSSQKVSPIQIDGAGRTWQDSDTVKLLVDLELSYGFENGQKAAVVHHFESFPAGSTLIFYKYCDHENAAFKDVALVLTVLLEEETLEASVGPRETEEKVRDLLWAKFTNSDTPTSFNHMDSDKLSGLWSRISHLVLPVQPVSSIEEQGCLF
Sequence of Neurogenic locus notch homolog protein 3 (Homo sapiens) (Q9UM47 whole entry, looked up): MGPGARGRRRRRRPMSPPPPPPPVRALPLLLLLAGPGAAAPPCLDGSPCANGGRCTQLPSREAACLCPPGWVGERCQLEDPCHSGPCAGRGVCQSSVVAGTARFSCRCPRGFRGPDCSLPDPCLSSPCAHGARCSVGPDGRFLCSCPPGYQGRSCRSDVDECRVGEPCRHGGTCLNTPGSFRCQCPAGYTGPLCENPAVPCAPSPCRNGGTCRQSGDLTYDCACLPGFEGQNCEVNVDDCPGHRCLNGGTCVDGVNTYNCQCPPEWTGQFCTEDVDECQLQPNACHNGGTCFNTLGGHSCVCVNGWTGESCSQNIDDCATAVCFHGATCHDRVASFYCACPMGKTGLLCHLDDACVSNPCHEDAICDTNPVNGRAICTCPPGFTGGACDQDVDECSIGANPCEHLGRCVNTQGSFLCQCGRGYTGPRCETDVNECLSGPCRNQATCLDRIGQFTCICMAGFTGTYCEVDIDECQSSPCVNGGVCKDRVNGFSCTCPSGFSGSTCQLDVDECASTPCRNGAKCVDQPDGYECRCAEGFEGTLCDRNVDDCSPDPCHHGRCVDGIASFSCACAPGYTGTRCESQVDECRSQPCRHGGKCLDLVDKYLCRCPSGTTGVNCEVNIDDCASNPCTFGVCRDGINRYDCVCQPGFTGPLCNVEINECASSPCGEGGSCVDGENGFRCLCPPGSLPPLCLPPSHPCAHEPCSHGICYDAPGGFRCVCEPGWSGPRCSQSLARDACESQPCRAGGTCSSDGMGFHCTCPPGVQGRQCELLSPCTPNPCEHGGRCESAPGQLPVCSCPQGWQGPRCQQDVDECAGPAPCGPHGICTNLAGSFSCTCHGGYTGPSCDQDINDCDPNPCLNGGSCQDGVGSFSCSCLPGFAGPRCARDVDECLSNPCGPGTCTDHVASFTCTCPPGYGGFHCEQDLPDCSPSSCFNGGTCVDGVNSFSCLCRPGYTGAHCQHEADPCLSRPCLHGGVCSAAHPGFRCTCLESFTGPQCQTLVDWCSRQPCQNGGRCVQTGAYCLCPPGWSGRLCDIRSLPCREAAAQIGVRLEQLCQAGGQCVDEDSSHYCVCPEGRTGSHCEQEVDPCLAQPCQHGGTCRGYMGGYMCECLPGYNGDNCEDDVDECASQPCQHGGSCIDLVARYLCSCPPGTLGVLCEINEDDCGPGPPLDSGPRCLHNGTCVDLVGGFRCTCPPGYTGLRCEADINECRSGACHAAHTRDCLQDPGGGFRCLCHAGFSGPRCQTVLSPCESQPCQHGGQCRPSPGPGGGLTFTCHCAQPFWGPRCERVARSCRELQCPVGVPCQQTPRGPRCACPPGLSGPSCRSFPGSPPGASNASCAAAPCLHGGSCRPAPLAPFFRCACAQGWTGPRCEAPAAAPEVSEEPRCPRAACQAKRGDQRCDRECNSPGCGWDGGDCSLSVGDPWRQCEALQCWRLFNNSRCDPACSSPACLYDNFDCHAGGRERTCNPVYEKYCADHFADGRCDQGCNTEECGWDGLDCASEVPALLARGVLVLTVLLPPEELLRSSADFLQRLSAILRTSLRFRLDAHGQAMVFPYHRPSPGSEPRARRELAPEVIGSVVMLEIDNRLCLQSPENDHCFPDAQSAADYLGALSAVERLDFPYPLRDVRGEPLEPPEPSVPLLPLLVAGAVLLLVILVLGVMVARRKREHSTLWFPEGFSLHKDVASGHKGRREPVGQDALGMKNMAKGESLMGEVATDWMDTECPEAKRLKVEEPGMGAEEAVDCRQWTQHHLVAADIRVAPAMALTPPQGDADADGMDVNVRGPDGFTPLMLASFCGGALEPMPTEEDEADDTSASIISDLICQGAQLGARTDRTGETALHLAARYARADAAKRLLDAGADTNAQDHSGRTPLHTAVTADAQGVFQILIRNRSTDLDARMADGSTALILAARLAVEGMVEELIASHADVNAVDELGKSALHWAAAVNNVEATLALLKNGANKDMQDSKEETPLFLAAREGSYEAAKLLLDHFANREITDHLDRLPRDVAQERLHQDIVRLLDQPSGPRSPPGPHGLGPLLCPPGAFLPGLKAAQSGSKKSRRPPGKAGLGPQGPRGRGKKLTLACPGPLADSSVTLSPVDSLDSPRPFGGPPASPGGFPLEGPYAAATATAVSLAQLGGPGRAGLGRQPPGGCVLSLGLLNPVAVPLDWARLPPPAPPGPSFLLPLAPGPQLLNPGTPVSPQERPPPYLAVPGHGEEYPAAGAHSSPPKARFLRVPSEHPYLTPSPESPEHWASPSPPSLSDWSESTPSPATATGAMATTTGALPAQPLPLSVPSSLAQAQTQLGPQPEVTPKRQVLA

Row | Structure (SMILES) | composite z-score [1] | z-score [2] | z-score [3] | z-score [4] | composite z-score [5] | z-score [6] | composite z-score [7] | composite z-score [8] | composite z-score [9] | composite z-score [10]
1 | COC(=O)C1=C(C)N(Cc2ccccc2)[C@]23O[C@](C(=O)OC)(C(=O)N2[C@@H]1c1ccccc1)[C@H]1C(=O)N(c2ccccc2)C(=O)[C@H]13 | 0.343 and -0.0383 | 0.434 (inactive) and 0.397 (inactive) | -0.261 (inactive) and -0.858 (inactive) | -0.558 (inactive) and 0.264 (inactive) | 1.14 and 0.69 | 0.102 (inactive) and 0.185 (inactive) | -0.0812 and -0.0245 | 0.468 and 0.611 | 0.649 and 1.11 | 0.253 and 0.0534
2 | CCCCN1CC=CC23O[C@@H]4C=CCCOC(=O)C4[C@H]2C(=O)N(C(C)CO)[C@@H]3C1=O (stereo not given in full) | 0.275 and -0.575 | -0.601 (inactive) and 1.38 (inactive) | -0.158 (inactive) and 1.52 (inactive) | -0.164 (inactive) and 0.868 (inactive) | 3.12 and -0.0307 | -0.164 (inactive) and 0.287 (inactive) | -0.179 and -0.0421 | -0.72 and -0.244 | -0.391 and -0.4 | -0.221 and 0.0329
3 | C[N+](C)(C)CCCCCCNC(=O)[C@H]1C[C@H]2C(=O)N[C@@H](CCCC[N+](C)(C)C)C(=O)N2[C@H]1c1ccc(O)cc1 | 0.258 and -0.147 | 0.166 (inactive) and 0.547 (inactive) | 0.268 (inactive) and -0.656 (inactive) | 0.122 (inactive) and 0.411 (inactive) | 0.106 and 0.967 | 0.595 (inactive) and -0.0409 (inactive) | -0.0322 and -0.0179 | 0.938 and 0.161 | -0.275 and -0.316 | -0.151 and -0.236
4 | C=C(C)C(=O)OC[C@@H]1CN2[C@@H](CC[C@@H](C)[C@@H]2c2ccc(Br)cc2)C(=O)O1 | 0.819 | -0.792 (inactive) | -2.7 (inactive) | -1.52 (inactive) | 1.32 | 0.53 (inactive) | -0.247 | 0.314 | 0.259 | 0.0251
5 | C=CCN(CCCCC)C(=O)C1N(c2ccc(CCO)cc2)C(=O)C2C(C(=O)O)C3C=CC21O3 (stereo not given) | -0.303 and -0.476 | 0.0099 (inactive) and -0.194 (inactive) | -0.804 (inactive) and 0.336 (inactive) | -0.231 (inactive) and -0.137 (inactive) | -0.379 and 0.173 | 0.287 (inactive) and 1.11 (inactive) | -0.0374 and 0.699 | -1.73 and -1.08 | -0.636 and -0.651 | -0.233 and -0.145
6 | C=CCN1C(=O)[C@]2(O[C@H](CCn3cc(CCO)nn3)[C@@H]([Si](C)(C)c3ccc(OC)cc3)[C@@H]2C)c2cc(N3C(=O)c4cccc5cccc3c45)ccc21 | 1.27 and 1.46 | 1.25 (inactive) and 0.648 (inactive) | 1.82 (inactive) and 1.64 (inactive) | 36.8 (active) and 36.6 (active) | 1.73 and 1.57 | 1.43 (inactive) and 0.793 (inactive) | -0.166 and -0.177 | 0.708 and 0.778 | 0.644 and 0.979 | -0.0828 and -0.238
7 | CCN1C(=O)[C@H]2[C@H]3[C@H](O)[C@H](O)CC(=NOC[C@@H](O)COCc4ccco4)[C@@H]3CC[C@H]2C1=O | 1.4 and 0.727 | 0.686 (inactive) and 0.102 (inactive) | 0.315 (inactive) and 0.174 (inactive) | 1.29 (inactive) and 0.945 (inactive) | -1.03 and 0.493 | 0.0584 (inactive) and -1.13 (inactive) | -0.266 and -0.44 | 0.445 and -0.121 | -0.365 and -0.32 | 0.0747 and -0.0413
8 | O=C1C[C@]2(c3ccc([N+](=O)[O-])cc3)C(=O)N(Cc3ccccc3)c3cc(CO)ccc3[C@H]2N1C1CCCCC1 | 1.33 and 0.39 | -0.754 (inactive) and -0.363 (inactive) | 0.31 (inactive) and -0.838 (inactive) | -1.02 (inactive) and 3.78 (inactive) | 2.21 and 1.14 | 0.245 (inactive) and 0.545 (inactive) | -0.21 and 0.668 | 0.469 and 0.225 | 0.219 and 0.161 | -0.0828 and 0.805
9 | C[C@@H](ON=C1[C@H]2CCn3c(=O)n(-c4ccccc4)c(=O)n3[C@H]2[C@H](O)[C@@H]2O[C@H]12)c1cn([C@H](CO)Cc2ccccc2)nn1 | 0.587 | -0.217 (inactive) | -0.165 (inactive) | 0.0121 (inactive) | 0.61 | 0.381 (inactive) | -0.282 | 0.557 | 0.668 | -0.194
10 | C=C[C@@H](OC)[C@H](O)c1ccc(O)c(F)c1 | -0.846 and -1.51 | 0.144 (inactive) and -3.13 (inactive) | -1.44 (inactive) and -3.23 (inactive) | 0.126 (inactive) and -0.692 (inactive) | -0.329 and -0.941 | 0.401 (inactive) and 1.45 (inactive) | -0.257 and -0.124 | -2.13 and -1.13 | -1.37 and -0.192 | -0.435 and -0.299
11 | C=CCN(CCCCC)C(=O)C1N(CCCCCCO)C(=O)C2C(C(=O)O)C3C=CC21O3 (stereo not given) | 0.19 and -0.725 | -0.657 (inactive) and -0.677 (inactive) | -0.849 (inactive) and -0.744 (inactive) | -0.44 (inactive) and -0.767 (inactive) | 0.565 and 1.97 | -0.617 (inactive) and -0.541 (inactive) | -0.126 and -0.0198 | -2.33 and -1.76 | -0.968 and -0.32 | -0.322 and -0.32
12 | C=CCN(CCCC)C(=O)C(c1cccs1)N(C(=O)/C=C\C(=O)O)c1c(Cl)cccc1CO (stereo not given) | -0.663 and -0.538 | 0.135 (inactive) and 0.537 (inactive) | -0.266 (inactive) and 1.12 (inactive) | -0.548 (inactive) and -0.522 (inactive) | 0.376 and 0.744 | 0.224 (inactive) and -0.174 (inactive) | 0.148 and -0.235 | -1.97 and -2.53 | -2.02 and -1.33 | -0.451 and -0.328
13 | CC(C)N1CC=CC23O[C@@H]4C=CCCOC(=O)C4[C@H]2C(=O)N(C(C)CO)[C@@H]3C1=O (stereo not given in full) | 1.18 and -0.323 | -1.29 (inactive) and 0.11 (inactive) | -1.18 (inactive) and -1.07 (inactive) | -1.28 (inactive) and 0.687 (inactive) | 3.21 and -0.371 | 2.82 (inactive) and 2.22 (inactive) | -0.0911 and -0.043 | -1.14 and -0.975 | -0.22 and -0.455 | -0.317 and -0.308
14 | COC(=O)[C@H](C)NC(=O)CCC1CC(OC(=O)NCCc2ccc(F)cc2)CC2(CCCC(COC(=O)NCCCN3CCCC3=O)O2)O1 (stereo not given in full) | 1.55 | -0.432 (inactive) | 0.899 (inactive) | 0.849 (inactive) | 1.64 | -0.681 (inactive) | -0.168 | 0.727 | 1.03 | -0.0505
15 | COC(=O)c1c2oc(c1C(=O)OC)C(=O)N[C@@H](Cc1ccccc1)Cn1cc(nn1)C1(CCCCC1)NC(=O)N[C@H](CO)CC2 | 1.43 and 0.951 | 0.168 (inactive) and 0.611 (inactive) | -0.79 (inactive) and -0.186 (inactive) | -0.427 (inactive) and -0.2 (inactive) | 2.52 and 0.978 | 2.09 (inactive) and 1.21 (inactive) | 0.558 and 0.72 | 1.57 and 0.416 | 0.971 and 0.57 | 0.0408 and -0.0697
16 | C=CCN(C(=O)C1N(c2ccc(CCO)cc2)C(=O)C2C(C(=O)O)C3C=CC21O3)c1ccc(OC)cc1 (stereo not given) | -0.133 and -0.497 | 0.156 (inactive) and -0.236 (inactive) | 0.332 (inactive) and -0.577 (inactive) | 0.131 (inactive) and -1.62 (inactive) | 0.0657 and -1.42 | 0.683 (inactive) and 2.67 (inactive) | -0.0641 and 0.0524 | -1.24 and -0.818 | 0.0568 and -1.8 | -0.302 and -0.367
17 | COC(=O)[C@@]1(Cc2ccc(OC)cc2)[C@H]2c3cc(C(=O)N(C)C)n(Cc4ccc(O)c(OC)c4)c3C[C@H]2CN1C(=O)c1ccccc1 | -0.406 and 0.571 | 0.403 (inactive) and -0.731 (inactive) | 1.08 (inactive) and 1.73 (inactive) | 0.374 (inactive) and 2.03 (inactive) | 3.65 and 3.34 | 0.151 (inactive) and 0.266 (inactive) | 0.437 and 0.261 | 0.219 and 0.19 | 0.807 and 1.07 | 0.0395 and 0.0354
18 | COC(=O)[C@@]1(Cc2ccccc2)[C@H]2c3cc(C(=O)N(C)C)n(Cc4ccc(C)c(F)c4F)c3C[C@H]2CN1C(=O)c1ccccc1 | -0.325 and 1.23 | -0.542 (inactive) and -0.0959 (inactive) | -0.991 (inactive) and 1.01 (inactive) | -0.447 (inactive) and 1.48 (inactive) | 3.44 and 3.67 | -0.359 (inactive) and -0.543 (inactive) | 0.378 and 0.513 | -0.566 and 0.645 | 0.636 and 1.06 | 0.168 and 0.646
19 | C=C[C@@H](C)[C@@H](O)c1ccc(OCCO)cc1 | -0.851 and 0.0376 | 0.0436 (inactive) and -2.75 (inactive) | 0.162 (inactive) and -0.815 (inactive) | -0.607 (inactive) and 0.262 (inactive) | -1.11 and -0.508 | -0.0921 (inactive) and 1.12 (inactive) | 0.0893 and 0.2 | -1.72 and -1.7 | -0.574 and -0.377 | -0.397 and -0.374
20 | O=C1NC(=O)C2C1C=CC(C(O)c1ccc([N+](=O)[O-])cc1)N2Nc1ccc(Cl)cc1Cl (stereo not given) | 0.551 and 0.395 | -1.44 (inactive) and -1.78 (inactive) | -1.46 (inactive) and -1.07 (inactive) | -0.923 (inactive) and -0.888 (inactive) | 3.3 and 3.03 | 0.33 (inactive) and 0.728 (inactive) | 0.127 and 0.386 | -0.142 and -0.311 | 0.843 and 0.588 | 0.0661 and -0.102
21 | C=CCN(Cc1ccccc1)C(=O)C1N(c2ccc(CCO)cc2)C(=O)C2C(C(=O)O)C3C=CC21O3 (stereo not given) | -1.64 and -0.655 | 0.774 (inactive) and -0.721 (inactive) | -0.455 (inactive) and 0.116 (inactive) | 0.599 (inactive) and -1.29 (inactive) | -0.933 and -1.02 | 1.12 (inactive) and 2.04 (inactive) | 0.0395 and 0.0834 | -2.88 and -1.99 | -1.35 and -1.12 | -0.418 and -0.305
22 | C=CCN(C(=O)C(c1cccs1)N(C(=O)/C=C\C(=O)O)c1ccc(CCO)cc1)c1ccc(OC)cc1 (stereo not given) | -1.26 and -1.84 | -0.755 (inactive) and 0.13 (inactive) | -0.548 (inactive) and -0.894 (inactive) | -0.929 (inactive) and -0.544 (inactive) | -0.879 and -1.32 | 1.92 (inactive) and 0.715 (inactive) | -0.0446 and -0.0463 | -1.86 and -2.24 | -0.314 and -1.78 | -0.231 and -0.348
